Experimental findings from PubChem BioAssay are described below.

One experiment has as its target Albumin (Bos taurus) (UniProt P02769). As to the kind of experiment: compounds binding labelled BSA control protein – biochemical, small-molecule microarray, Alexa647 label, 635/667 nm fluorescence, artefact control for SMM control protein annotation, profiling panel (AID 1118).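 Note: score merges 667 nm emission intensity and signal-to-noise per printed compound spot.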 Conditions: BSA-A647 binding, fluorescence 635 nm, higher = more signal.
Experiment [1] in a line: probe aXIP binding to arrayed compounds – biochemical, NeuroSMM set, 635/667 nm fluorescence, primary screen (AID 1119).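 Note: probe is the protein aXip251-270 applied at 1 µg/mL to compound-printed slides; binding of probe to printed compounds measured as 667 nm fluorescence plus signal to noise.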 Conditions: small-molecule microarray, higher = more signal, called active from +8 up or from −8 down.
A short description of experiment [2]: probe aNOTCH3 binding on compound microarray – biochemical, small-molecule microarray, 635/667 nm fluorescence, primary screen (AID 1120).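 Note: probe is a biotin-tagged antibody raised against NOTCH3 rather than NOTCH3 protein; score merges spot fluorescence near 667 nm with spot signal to noise.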 To be noted: higher = more signal.
The nature of experiment [3]: probe aNOTCH2 binding on compound microarray – biochemical, small-molecule microarray, 635/667 nm fluorescence, primary screen (AID 1121).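 Note: score merges feature fluorescence read at 667 nm with its signal to noise.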 To be noted: higher = more signal.
For experiment [4], the target named is Carbonic anhydrase 2 (Homo sapiens) (UniProt P00918). The experiment is described as follows: compounds binding carbonic anhydrase 2 – biochemical, small-molecule microarray, Alexa647-labelled CAII, profiling panel (AID 1122). To be noted: CAII-A647 binding fluorescence, higher = more signal.
Experiment [5] can be described thus: COS7 lysate on small-molecule microarray, probe aHis, 635 nm (AID 1123).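 Note: z-score combines 667nm fluorescence intensity with signal-to-noise per printed compound spot.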 To be noted: COS7 cell lysate, fluorescence, higher = more signal.
The nature of experiment [6]: probe aLAP1 signal on lysate-treated microarray – cell lysate, small-molecule microarray, COS7 lysate, primary screen (AID 1124).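 Note: lysate comes from COS7 cells expressing LAP1 and is applied at 0.3 µg/mL; score merges spot fluorescence near 667 nm with signal-to-noise over triplicate slides.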 Conditions: probe aLAP1, fluorescence, higher = more signal.
A further experiment relates to Sam68 (KHDRBS1). As to the kind of experiment: compounds binding KHDRBS1 protein – biochemical, small-molecule microarray, 635 nm fluorescence, primary screen (AID 1125).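 Note: score merges 667 nm channel intensity with signal to noise over triplicate slides.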 To be noted: higher = more signal.
Experiment [7] has as its system Chordin-like protein 2 (CHRDL2). As to the kind of experiment: compounds binding chordin-like 2 – biochemical, small-molecule microarray, 635 nm fluorescence, primary screen (AID 1126).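 Note: printed compound slides probed with Chrdl2 protein at 4 µg/mL for 1 h at 4 C; score merges 667 nm emission intensity with signal to noise over three replicate slides.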 To be noted: fluorescence 635 nm, higher = more signal.
Experiment [8] has as its target Concanavalin-A (Canavalia ensiformis) (UniProt P02866). The experiment is described as follows: compounds binding concanavalin A lectin – biochemical, small-molecule microarray, Alexa647 label, 635 nm, artefact control for SMM control protein annotation, primary screen (AID 1127).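 Note: z combines 667 nm emission intensity with signal-to-noise across three replicate slides.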 Conditions: ConA-A647 binding fluorescence, higher = more signal.
Experiment [9] is described as follows: compounds binding Alexa647 anti-His antibody – biochemical, small-molecule microarray, 635 nm fluorescence, artefact control for SMM control protein annotation, primary screen (AID 1128).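 Note: score merges feature fluorescence with signal-to-noise for each printed compound spot.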 Conditions: higher = more signal.
For experiment [10], the system named is Human papillomavirus type 1a E7 protein (residues 1-88). As to the kind of experiment: HPV1a E7 small-molecule binders, primary screen, biochemical, small-molecule microarray, residues 1-88, 635 nm (AID 1129). Conditions: small-molecule microarray binding, fluorescence 635 nm; higher = more signal.
The target in experiment [11] is Focal adhesion kinase 1 (Homo sapiens) (UniProt Q05397). The experiment is described as follows: PTK2 protein binding on printed compound slides – biochemical, small-molecule microarray, 635/667 nm fluorescence, BSA, DTT, primary screen (AID 1130).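 Note: composite of spot emission at 667 nm and signal to noise over triplicate slides.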 Conditions: 635 nm fluorescence, higher = more signal.
For experiment [12], the system named is Fibrinogen (Alexa647-labelled). As to the kind of experiment: Alexa647-fibrinogen binding to printed small molecules – biochemical, small-molecule microarray, 635/667 nm fluorescence, artefact control for SMM control-protein annotation, profiling panel (AID 1131).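 Note: z-score merges 667 nm fluorescence with per-spot signal-to-noise over triplicate slides.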 To be noted: fibrinogen-A647 binding fluorescence, higher = more signal.
For experiment [13], the target named is Follistatin (Homo sapiens) (UniProt P19883). The experiment is described as follows: FST protein binding to printed compounds – biochemical, small-molecule microarray, 635/667 nm fluorescence, primary screen (AID 1132). Conditions: 635 nm fluorescence, higher = more signal.
Experiment [14] deals with Fibroblast growth factor 2 (Homo sapiens) (UniProt P09038). The experiment is described as follows: basic fibroblast growth factor binding to printed compounds – biochemical, small-molecule microarray, 635/667 nm fluorescence, primary screen (AID 1133). To be noted: FGF2, fluorescence 635/667, higher = more signal.
Experiment [15] in a line: JC-1 mitochondrial potential readout, lung cancer cells – cell-based, A549, JC-1 fluorescence, basal, 24 h, 100 nL, profiling panel (AID 1138).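 Note: A549 lung adenocarcinoma cells under basal conditions with no added stimulus; test concentration not given here.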 Conditions: higher = more signal.
In another experiment the test system is Lefty1. The experiment is described as follows: Lefty1 protein binding to printed compounds – biochemical, small-molecule microarray, 635/667 nm fluorescence, primary screen (AID 1139). Conditions: fluorescence 635/667, higher = more signal.
In experiment [16] the test system is wheat germ agglutinin (Triticum aestivum), Alexa647-labelled. The experiment is described as follows: Alexa647-WGA lectin binding to printed small molecules – biochemical, small-molecule microarray, 635/667 nm fluorescence, artefact control for SMM control-protein annotation, profiling panel (AID 1140).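 Note: score merges 667 nm feature emission with signal to noise over triplicate slides.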 Conditions: WGA-A647 binding, 635 nm fluorescence, higher = more signal.

For experiment [17], the target named is Luciferin 4-monooxygenase (Photinus pyralis) (UniProt P08659). The experiment is described as follows: inhibition of purified Photinus pyralis luciferase – biochemical, luminescence, purified enzyme, 2006 set, primary screen (AID 1141).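 Note: cell-free assay with purified firefly luciferase at 100 ng per well in PBS; test concentration not given here.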 Conditions: purified firefly luciferase, SteadyGlo luminescence, 30 min; higher = more signal, called active from +8 up or from −8 down.

Calls of active or inactive are those of the source.

Fibroblast growth factor 2 (Homo sapiens), sequence (P09038 whole entry, looked up): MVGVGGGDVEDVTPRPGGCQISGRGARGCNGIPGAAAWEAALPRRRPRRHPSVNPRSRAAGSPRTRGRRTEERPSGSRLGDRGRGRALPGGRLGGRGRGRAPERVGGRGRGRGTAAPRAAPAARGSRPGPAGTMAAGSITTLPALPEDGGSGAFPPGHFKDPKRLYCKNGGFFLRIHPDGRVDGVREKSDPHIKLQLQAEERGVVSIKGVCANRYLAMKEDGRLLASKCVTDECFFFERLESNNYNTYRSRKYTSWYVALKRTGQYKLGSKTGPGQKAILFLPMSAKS
Concanavalin-A (Canavalia ensiformis), sequence (P02866 whole entry, looked up): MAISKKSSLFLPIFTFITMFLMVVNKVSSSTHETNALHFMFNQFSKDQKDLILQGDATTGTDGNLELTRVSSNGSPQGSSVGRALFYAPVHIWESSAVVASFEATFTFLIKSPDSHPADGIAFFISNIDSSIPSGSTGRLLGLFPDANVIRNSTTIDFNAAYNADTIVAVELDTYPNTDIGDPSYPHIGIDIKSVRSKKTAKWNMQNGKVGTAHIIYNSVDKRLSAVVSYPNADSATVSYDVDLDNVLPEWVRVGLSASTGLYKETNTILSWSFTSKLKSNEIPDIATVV
Luciferin 4-monooxygenase (Photinus pyralis), sequence (P08659 whole entry, looked up): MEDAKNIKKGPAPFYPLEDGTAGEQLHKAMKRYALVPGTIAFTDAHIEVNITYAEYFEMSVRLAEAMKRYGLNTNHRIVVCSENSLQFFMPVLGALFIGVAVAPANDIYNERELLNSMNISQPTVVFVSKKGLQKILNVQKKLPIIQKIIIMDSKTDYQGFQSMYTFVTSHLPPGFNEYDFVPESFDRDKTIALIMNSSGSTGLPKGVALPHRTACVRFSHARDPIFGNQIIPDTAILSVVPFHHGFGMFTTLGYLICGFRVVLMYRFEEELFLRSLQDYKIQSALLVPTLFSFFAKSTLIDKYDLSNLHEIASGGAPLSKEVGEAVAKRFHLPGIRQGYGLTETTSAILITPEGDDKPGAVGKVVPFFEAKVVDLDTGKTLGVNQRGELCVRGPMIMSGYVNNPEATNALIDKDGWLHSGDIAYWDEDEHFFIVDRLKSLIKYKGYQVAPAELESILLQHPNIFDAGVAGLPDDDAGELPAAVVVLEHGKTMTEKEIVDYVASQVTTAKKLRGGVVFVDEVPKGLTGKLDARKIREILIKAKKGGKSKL
Focal adhesion kinase 1 (Homo sapiens), sequence (Q05397 whole entry, looked up): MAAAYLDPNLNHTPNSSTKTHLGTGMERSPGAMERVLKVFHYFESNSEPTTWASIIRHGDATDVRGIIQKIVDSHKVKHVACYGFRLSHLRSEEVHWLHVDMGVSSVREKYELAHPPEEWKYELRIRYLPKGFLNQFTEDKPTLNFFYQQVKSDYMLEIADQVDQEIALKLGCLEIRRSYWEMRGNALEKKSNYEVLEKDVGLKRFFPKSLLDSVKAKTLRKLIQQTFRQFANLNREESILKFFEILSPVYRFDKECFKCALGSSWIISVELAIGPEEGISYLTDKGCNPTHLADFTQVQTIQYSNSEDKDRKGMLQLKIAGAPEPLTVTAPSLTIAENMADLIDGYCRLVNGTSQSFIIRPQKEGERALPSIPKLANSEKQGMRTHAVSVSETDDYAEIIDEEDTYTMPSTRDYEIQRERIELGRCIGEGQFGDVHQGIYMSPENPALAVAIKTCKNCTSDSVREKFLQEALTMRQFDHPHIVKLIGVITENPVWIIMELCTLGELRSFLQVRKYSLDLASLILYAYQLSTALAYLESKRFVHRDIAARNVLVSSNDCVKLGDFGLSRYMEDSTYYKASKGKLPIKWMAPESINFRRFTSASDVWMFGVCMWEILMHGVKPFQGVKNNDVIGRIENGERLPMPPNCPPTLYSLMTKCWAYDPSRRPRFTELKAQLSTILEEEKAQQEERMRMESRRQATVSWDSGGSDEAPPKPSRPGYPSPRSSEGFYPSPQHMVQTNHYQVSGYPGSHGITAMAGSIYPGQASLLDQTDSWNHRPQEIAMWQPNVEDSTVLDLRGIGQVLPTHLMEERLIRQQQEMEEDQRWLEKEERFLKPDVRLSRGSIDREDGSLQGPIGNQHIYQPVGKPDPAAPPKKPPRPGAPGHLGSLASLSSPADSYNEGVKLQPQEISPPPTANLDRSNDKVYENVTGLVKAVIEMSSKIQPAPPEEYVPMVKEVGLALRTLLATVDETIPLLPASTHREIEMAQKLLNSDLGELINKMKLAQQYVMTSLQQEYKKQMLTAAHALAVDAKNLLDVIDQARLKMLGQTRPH
Albumin (Bos taurus), sequence (P02769 whole entry, looked up): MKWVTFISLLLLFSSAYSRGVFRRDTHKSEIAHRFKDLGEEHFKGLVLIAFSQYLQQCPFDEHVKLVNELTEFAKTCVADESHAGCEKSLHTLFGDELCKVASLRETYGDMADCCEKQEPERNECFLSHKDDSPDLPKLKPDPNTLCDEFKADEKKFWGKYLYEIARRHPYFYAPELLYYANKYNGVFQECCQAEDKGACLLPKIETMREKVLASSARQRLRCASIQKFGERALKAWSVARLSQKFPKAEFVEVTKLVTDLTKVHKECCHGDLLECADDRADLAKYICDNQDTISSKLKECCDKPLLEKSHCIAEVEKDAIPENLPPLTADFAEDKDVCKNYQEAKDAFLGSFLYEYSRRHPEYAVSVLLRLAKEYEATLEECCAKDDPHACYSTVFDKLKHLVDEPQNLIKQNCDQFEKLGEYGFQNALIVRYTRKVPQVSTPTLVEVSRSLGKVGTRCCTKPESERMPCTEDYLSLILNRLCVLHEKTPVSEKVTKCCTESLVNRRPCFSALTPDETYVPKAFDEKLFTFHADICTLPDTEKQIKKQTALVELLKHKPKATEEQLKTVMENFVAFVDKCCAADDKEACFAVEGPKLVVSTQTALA
Follistatin (Homo sapiens), sequence (P19883 whole entry, looked up): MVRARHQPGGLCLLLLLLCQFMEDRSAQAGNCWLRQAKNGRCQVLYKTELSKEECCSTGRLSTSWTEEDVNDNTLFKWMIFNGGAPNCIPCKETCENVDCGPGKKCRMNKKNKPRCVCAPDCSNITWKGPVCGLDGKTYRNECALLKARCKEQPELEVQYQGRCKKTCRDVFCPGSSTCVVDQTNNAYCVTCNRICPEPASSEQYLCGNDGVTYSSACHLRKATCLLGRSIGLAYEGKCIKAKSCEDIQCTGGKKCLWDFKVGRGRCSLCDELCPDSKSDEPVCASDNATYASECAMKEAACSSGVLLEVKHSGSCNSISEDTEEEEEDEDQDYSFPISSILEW

With `CC(=O)N1Cc2ccccc2C[C@@]2(N=C(c3ccc(OCCCO)cc3)O[C@H]2c2ccccc2)C1=O`, the composite z-score with Albumin (Bos taurus) is -0.0471; in experiment [2], 0.22; in [3], 0.139; in experiment [4], 0.709; in experiment [5], 3.18; in experiment [6] it was 1.24. Moreover, the composite z-score with Sam68 (KHDRBS1) is 1.3; in [7], 0.611; in [8], 1.17; in [9] it was 2.65; in experiment [10] it was 1.17; in [11] it was 0.52. The composite z-score in [12] was 0.657; in [13] it was 1.41; in experiment [14], 1.66; with Lefty1, 0.63; in experiment [16] it was 1.1. In [1], the composite Z-score is 0.0748 (inactive). Further, the values for the z-score in [15] and in [17] were 0.592 and -2.32 (inactive), respectively.

Consider `COc1cc2c(cc1O)C(c1ccc(CN3CCCC3)cc1)N(Cc1sc3ccccc3c1Cl)CC2` (stereo not given), for which the composite z-score with Albumin (Bos taurus) is -0.185; in experiment [2], 0.0394; in [3], -0.0861; in experiment [4], 0.752; in experiment [5], 0.415; in experiment [6], 0.179. Also, the composite z-score is -0.209 in the experiment with Sam68 (KHDRBS1); 1.05 in experiment [7]; 1.11 in experiment [8]; 0.423 in experiment [9]; -0.18 in experiment [10]; 0.0344 in experiment [11]. Further, the composite z-score came out at 0.455 in experiment [12]; 1.03 in experiment [13]; 1.17 in experiment [14]; 0.501 in the experiment on Lefty1; 0.421 in [16]. For the same molecule, in experiment [1], the composite Z-score is 0.0786 (inactive). Besides, the results for the z-score in [15] and in experiment [17] were -0.763 and 1.14 (inactive), respectively.

For `C=CC[C@@]1(C(N)=O)N=C(c2ccc(OCCCO)cc2)O[C@@H]1c1ccccc1N=[N+]=[N-]`, the composite z-score with Albumin (Bos taurus) came out at 0.225; in experiment [2] it was 0.116; in experiment [3], 0.468; in [4], 0.555; in experiment [5], 1.64; in experiment [6], 1.82. In addition, the composite z-score in the experiment on Sam68 (KHDRBS1) was 0.934; in [7] it was 1.16; in [8], 0.126; in [9] it was 1.91; in experiment [10] it was 1.24; in [11], 0.231. The composite z-score is 0.183 in experiment [12]; 1.34 in [13]; 1.14 in [14]; 1.04 in the experiment with Lefty1; 1.13 in [16]. The composite Z-score in experiment [1] is -0.56 (inactive). Also, the z-score in [15] was 0.755; in [17], -5.82 (inactive).

For `Cc1ccc(S[C@]2(C(=O)NCC(C)C)CC(=O)N(Cc3ccccc3)[C@@H]2c2ccc(CO)cc2)cc1`, the composite z-score with Albumin (Bos taurus) was 0.397; in experiment [2] it was -0.406; in [3] it was 0.0196; in [4], 0.748; in [5], 1.78; in experiment [6], 0.984. Moreover, the composite z-score is -0.0273 with Sam68 (KHDRBS1); -2.02 in [7]; -1.1 in experiment [8]; -0.549 in experiment [9]; -0.467 in [10]; -0.0956 in experiment [11]. Also, the composite z-score in [12] is -1.2; in experiment [13], -0.795; in experiment [14], -0.42; with Lefty1, -1.4; in experiment [16] it was -0.282. In addition, the composite Z-score in [1] was 0.941 (inactive). Also, the z-score in experiment [15] was -0.254; in experiment [17], -0.766 (inactive).

Consider `C=CCOC(=O)[C@H]1[C@@H]2C(=O)O[C@@H](c3ccccc3)[C@@H](c3ccccc3)N2[C@@H](c2ccc(OCCOC(=O)[C@@H]3C[C@@H]4C(=O)NCC(=O)N4[C@@H]3c3ccc(O)cc3)cc2)[C@]12C(=O)Nc1ccc(I)cc12`, for which the composite z-score in the experiment with Albumin (Bos taurus) was 0.733; in experiment [2], 0.0435; in experiment [3], -0.0583; in experiment [4], 0.647; in experiment [5], 1.71; in experiment [6] it was 0.888. Besides, the composite z-score with Sam68 (KHDRBS1) stood at 1.3; in experiment [7], 1.09; in experiment [8] it was 1.14; in experiment [9] it was 1.59; in experiment [10], 1.22; in experiment [11], 2.17. The composite z-score in experiment [12] was found to be 0.597; in experiment [13], 1.41; in experiment [14] it was 1.65; with Lefty1, 1.24; in [16] it was 0.763. In addition, the composite Z-score in [1] was 1.05 (inactive). For the same molecule, the z-score in experiment [15] was -1.17; in [17], -0.978 (inactive).
